L3MBTL1 block: qHTS Assay for the Inhibitors of L3MBTL1; Lethal(3)malignant brain tumor-like protein 1 (Homo sapiens), Q9Y468; Potency, µM (titrated, usually from 57.1 µM), for the others: at the top dose activity, negative = inhibition, most hits filed as inhibitors; hit rate 0.66% among 230,000; AlphaScreen L3MBTL1–H3K9me1 peptide binding; AID 485360, 2010; note: % is set by controls: 0 for no effect and ±100 for the full control effect; nearly all actives have a fitted effect of over 60% in size
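L3MBTL1 (50 nM) pre-complexed 30 min with biotinylated H3(1-15)K9me1 peptide (75 nM), then compounds added for 30 min at room temperature; AlphaScreen streptavidin donor/nickel chelate acceptor beads (10 ug/mL final) read after 30 min dark incubation.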
VDR inh: Inhibitors of the vitamin D receptor (VDR): qHTS; VDR-SRC2-3 peptide fluorescence polarization, 2 h; Potency, µM, for inactives: max response, negative = inhibition, actives largely listed as inhibitors; hit rate 0.93% among 400,000; note: % is set by controls: 0 for no effect and ±100 for the full control effect
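Fluorescence polarization assay of small-molecule disruption of VDR binding to coregulator peptide SRC2-3. Compounds and controls pin-transferred, then read after 2 h incubation at ambient room temperature.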
JMJD2A Tudor inh: qHTS Assay for Inhibitors of JMJD2A-Tudor Domain; Lysine-specific demethylase 4A (Homo sapiens), O75164; hit rate 4.4% among 390,000; Potency, µM (series often up to 114 µM), inactives show at the highest dose activity change, negative = inhibition, most hits filed as inhibitors; AlphaScreen JMJD2A-Tudor / H3K4me3 peptide binding; note: % is set by controls: 0 for no effect and ±100 for the full control effect; nearly all actives have a fitted effect of over 50% in size
PLK1 PBD inh: qHTS for Inhibitors of PLK1-PDB (polo-like kinase 1 - polo-box domain): Primary Screen. Plk1 PBD binding of FITC phosphopeptide, fluorescence polarization. Potency, µM, inactives show max response, negative = inhibition, usual class: inhibitors. hit rate 2.8% among 360,000; note: series mostly up to about 57 µM; % is set by controls: 0 for no effect and ±100 for the full control effect; nearly all actives have a fitted effect of over 65% in size
Target sequence (P53350 whole entry, looked up, the tested form may be a part): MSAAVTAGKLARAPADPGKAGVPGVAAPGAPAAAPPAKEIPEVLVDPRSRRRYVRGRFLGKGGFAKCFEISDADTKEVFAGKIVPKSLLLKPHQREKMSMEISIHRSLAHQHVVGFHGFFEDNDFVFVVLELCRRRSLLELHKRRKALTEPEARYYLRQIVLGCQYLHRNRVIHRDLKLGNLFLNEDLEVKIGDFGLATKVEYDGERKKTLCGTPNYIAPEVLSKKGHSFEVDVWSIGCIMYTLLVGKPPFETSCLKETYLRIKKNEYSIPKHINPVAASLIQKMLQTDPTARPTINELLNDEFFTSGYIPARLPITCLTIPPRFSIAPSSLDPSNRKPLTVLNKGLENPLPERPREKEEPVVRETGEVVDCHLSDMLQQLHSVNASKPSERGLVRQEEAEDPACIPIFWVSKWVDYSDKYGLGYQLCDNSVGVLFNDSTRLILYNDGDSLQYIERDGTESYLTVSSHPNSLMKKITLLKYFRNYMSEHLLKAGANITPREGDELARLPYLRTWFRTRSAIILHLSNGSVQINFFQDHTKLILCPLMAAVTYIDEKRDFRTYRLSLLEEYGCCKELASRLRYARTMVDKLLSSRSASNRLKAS
BAZ2B inh: qHTS Assay for Inhibitors of BAZ2B. hit rate 4.4% among 360,000. Bromodomain adjacent to zinc finger domain protein 2B (Homo sapiens), Q9UIF8. AlphaScreen BAZ2B-H3K14Ac peptide displacement. Potency, µM (doses to about 114 µM), for inactives: top-dose activity change, negative = inhibition, hits mostly inhibitors; note: % is set by controls: 0 for no effect and ±100 for the full control effect; nearly all actives have a fitted effect of over 60% in size
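Protein-peptide AlphaScreen: BAZ2B 50 nM, b-H3K14Ac 50 nM, 1x PBS pH 7.4 + 0.01% Tween-20. Preincubation 30 min RT; cpd 30 min RT (top 110 uM); beads 20 min RT, light-protected.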
HP1b chromo inh: HTS for Inhibitors of HP1-beta Chromodomain Interactions with Methylated Histone Tails; AlphaScreen HP1-beta / biotin-H3K9me3 peptide binding; Potency, µM (highest dose often 114 µM), inactives show top-dose activity change, negative = inhibition, usual class: inhibitors; hit rate 0.56% among 390,000; AID 540317, 2011; Chromobox protein homolog 1 (Homo sapiens), P83916; note: nearly all actives have a fitted effect of over 70% in size
Target sequence (P83916 whole entry, looked up): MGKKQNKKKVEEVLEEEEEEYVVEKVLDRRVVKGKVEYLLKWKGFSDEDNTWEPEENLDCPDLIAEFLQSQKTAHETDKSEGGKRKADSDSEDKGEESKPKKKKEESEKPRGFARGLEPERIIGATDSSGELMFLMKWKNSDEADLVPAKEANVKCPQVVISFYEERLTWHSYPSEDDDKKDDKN
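Compound inhibition of the preformed complex between 50 nM HP1-beta and 50 nM biotinylated H3K9me3 peptide was read by AlphaScreen. Buffer was PBS pH 7.4 with 0.01% Tween-20. Incubations ran 30 min at room temperature, with 10 ug/mL donor/acceptor beads.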
Active calls of the source: *; ? = inconclusive; . = no result shown; [ ] = remark or other dose. Rows were chosen to be rich in hits. Some 6.9% of all compounds tested hit in one or more screens of this group. Calls come from the whole dose curve; as a rule, active = well fitted curve in the direction sought with a large enough effect; inconclusive = small, poorly fitted or top-dose-only effect, or another doubt; inactive = no such curve, though single readings can be large; an effect the other way counts as inactive or inconclusive. Potency is the fitted concentration of half-maximal effect.

SMILES | L3MBTL1 block | VDR inh | JMJD2A Tudor inh | PLK1 PBD inh | BAZ2B inh | HP1b chromo inh
Cc1ccc(-n2c(-c3ccc(Br)cc3)n[nH]c2=S)c(C)c1 | . | . | . | -10.5% | . | .
O=C1CCCC(O)=C1N=Nc1ccc(Cl)c(Cl)c1 | ? | -9.0% | -18.1% | -4.5% | ? | 13.2%
CCOC(=O)c1sc(Nc2ccc(Br)cc2)nc1C | 5.8% | -12.5% | 56.2µM* | 2.3% | -25.6% | 8.9%
CCOC(=O)C1=C(O)/C(=C/c2ccc(CNC(=O)C(=O)Nc3ccc(C)cc3)o2)N=C1C | . | 14.0% | -14.3% | -10.9% | 50.1µM* | 3.6%
O=C(Nc1ccc(Cl)c(Cl)c1)Nc1nnc(CSc2ccccc2)s1 | -12.0% | -7.7% | -5.3% | 4.2% | -2.1% | 18.6%
COc1ccccc1C(=O)N1CCC(N2CCN(c3ccccc3OC)CC2)CC1 | -6.4% | 2.5% | 17.8µM* | 6.2% | 50.1µM* | ?
COc1ccc(C)c2sc(N(Cc3cccnc3)C(=O)C3CCCCC3)nc12 | . | 14.1% | -28.2% | . | -6.4% | 30.7%
Cc1cc(/C=C2\C(=N)N3N=C(C(C)C)SC3=NC2=O)c(C)n1Cc1ccccc1 | -13.1% | -1.1% | -2.0% | -4.5% | -10.9% | 23.7%
CCCCC1CCc2[nH]nc(C(=O)O)c2C1 (stereo not drawn) | 0.5% | -13.5% | -26.6% | -17.3% | ? | 26.2%
COc1cccc(CCNC(=O)c2cnc3sc(N4CCOCC4)nn3c2=O)c1 | . | 10.9% | 2.5% | . | 0.5% | 66.1%
O=C(N=Nc1c(O)[nH]c2ccccc12)c1cccc(S(=O)(=O)Nc2ccccc2Cl)c1 | -19.8% | -21.9% | 28.2µM* | 29.9µM* | ? | -8.8%
COc1ccc(C(=O)N2CCN(Cc3cn[nH]c3-c3ccc(OC)cc3F)CC2)cc1 | -7.2% | -2.3% | -10.3% | 0.5% | -15.0% | 64.6%
Cc1ccc(S(=O)(=O)Nc2ccc(Br)cc2C(NCC(=O)O)c2ccccc2)cc1 (stereo not drawn) | 9.8% | -18.1% | -17.0% | -18.2% | 12.5% | 20.2%
CC(C)c1ccc(OCc2ccc(C(=O)O)o2)cc1 | . | 1.9% | -23.4% | -6.7% | 79.4µM* | -6.6%
COc1ccc(CN2CCN(C(=O)c3cccs3)CC2)cc1Br | -8.0% | 15.1% | 35.5µM* | -0.9% | 50.1µM* | ?
Cc1cc(C(=O)CSc2nc(N)cc(N)n2)c(C)n1-c1cccc(F)c1 | -16.3% | -6.3% | 28.2µM* | ? | ? | ?
CCNC(=O)COc1ccc(/C=C2\COc3ccccc3C2=O)cc1OC | . | 35.5µM* | -25.8% | -22.3% | -9.2% | 4.0%
Cc1ccc(NC(=O)CC(C)S(=O)(=O)c2ccc3c(c2)NC(=O)CO3)cc1Cl (stereo not drawn) | . | 8.0% | -1.7% | . | 2.7% | 48.1%
CCOC(=O)c1c(C)c(C(=O)NCc2ccc(Cl)cc2)c(C)n1CC | . | 6.3% | -18.9% | . | -1.3% | 11.9%
C/C(=N/O)c1ccccn1 | 5.4% | 24.5% | ? | -6.9% | 10µM* | 20.1%
COc1ccc(S(=O)(=O)Nc2ccc(O)c3ccccc23)cc1 | 28.2µM* | ? | 31.6µM* | 26.7µM* | 39.8µM* | ?
CCCCC(CC)CNC(=O)Cc1ccc(-n2c(=O)[nH]c3ccccc3c2=O)cc1 (stereo not drawn) | . | -3.8% | -6.7% | . | 0.5% | 17.0%
COc1ccc(-c2ccc(CCC(=O)O)o2)cc1 | -8.7% | ? | 79.4µM* | -25.4% | -30.3% | -24.5%
CC(C)c1ccc(NC(=O)C2CCCN(S(=O)(=O)c3ccc4[nH]c(=O)oc4c3)C2)cc1 (stereo not drawn) | . | -6.8% | -12.3% | . | -11.0% | 31.8%
c1coc(-c2nc(-c3ccco3)c(-c3ccco3)nc2-c2ccco2)c1 | 10µM* | 39.8µM* | 7.94µM* | 11.9µM* | 28.2µM* | ?
SMILES | L3MBTL1 block | VDR inh | JMJD2A Tudor inh | PLK1 PBD inh | BAZ2B inh | HP1b chromo inh
CCCC12CN3CC(C)(CN(C1)C3c1ccc(CC)cc1)C2=O (stereo not drawn) | . | -7.6% | 7.9% | . | 4.3% | 67.9%
O=C(c1cccs1)N1CCN(Cc2cccc([N+](=O)[O-])c2)CC1 | 1.5% | -10.4% | 20µM* | -22.5% | 28.2µM* | ?
Cc1ccc(O)c(N=Cc2cc(Cc3ccccc3)cc([N+](=O)[O-])c2O)c1 | -19.7% | -10.2% | 39.8µM* | ? | 10µM* | ?
O=C(O)CC1(CC(=O)NCc2cc(F)cc3c2OCOC3)CCCCC1 | -16.2% | -12.4% | -0.3% | -11.9% | ? | 36.2%
Cc1noc(C)c1S(=O)(=O)Nc1ccc2c(c1)CC(=O)N([C@H](C)CO)C[C@H](C)[C@@H](CN(C)CC1CC1)O2 | 7.5% | 3.1% | 2.1% | -4.1% | . | 40.4%
COc1cnc(-c2ccccn2)nc1Oc1cccc(Cl)c1 | -18.0% | -3.8% | -23.6% | 4.4% | 44.7µM* | 32.4%
COCCNCC(=O)Nc1ccc(C)c(S(=O)(=O)N2CCCCC2)c1 | 7.5% | -4.0% | 35.5µM* | -16.5% | . | ?
CCOc1ccc(N/C(C)=C/C(=O)c2ccc3c(c2)OCCO3)cc1 | -6.9% | -15.0% | ? | -1.5% | ? | -29.5%
CC1=CC(=O)CC(C)(C)C1(O)/C=C/C(C)=C/C(=O)O (stereo not drawn) | 9.0% | -1.8% | -10.9% | 2.3% | 0.3% | 36.3%
COc1ccc(OC)c(S(=O)(=O)N2CCN(S(=O)(=O)c3ccc4c(c3)OCCO4)CC2)c1 | . | . | -13.0% | . | . | .
Cc1nnc(OC(C)C)c2nn(-c3ccccc3F)c(C)c12 | . | -3.0% | -3.4% | -10.7% | -1.4% | 8.2%
Cc1ccc(C(=O)NCCc2n[nH]c(=S)n2C)cc1 | 3.9% | 15.5% | ? | -10.8% | -1.2% | 31.7%
O=C(O)CCCCCCCC(=O)O | 31.8% | 5.0% | -27.3% | -8.3% | 21.1% | 13.8%
O=C(O)COc1ccc(-c2nccc(-c3ccccn3)n2)cc1 | -12.4% | -29.4% | -33.8%[11.4 µM] | 18.9µM* | 79.4µM* | ?
CCc1cccc(CN2CCC(CNC(=O)Nc3ccc(Cl)cc3)CC2)c1 | -9.3% | -1.6% | -19.4% | -0.5% | 50.1µM* | 26.6%
CCOC(=O)c1c(C)[nH]c(C(=O)N2CCN(c3ccc(OC)cc3)CC2)c1C | -23.3% | 10.6% | ? | -7.8% | 39.8µM* | -22.2%
CC(C)(C)NC(=O)Cn1c(=O)n(CC(=O)NC(C)(C)C)c2ccccc21 | 8.4% | 14.7% | -9.9% | -2.3% | -6.1% | 2.2%
CCOC(=O)c1c(S(=O)(=O)NCC(=O)Nc2cccc(SC)c2)c(C)n(C)c1C | . | 1.0% | ? | . | -22.0% | 9.1%
CN(C)c1ccc(N/C=C/C(=O)c2ccccc2)cc1 | ? | 79.4µM* | ? | 8.6% | ? | -20.3%
